Results reported in PubChem BioAssay (NCATS).
Inconclusive results are not listed. Unmarked numbers belong to inactive results. Activity calls are given as the source filed them. The call rests on the fitted dose curve.

Test: Primary qHTS for Huh7 cytotoxicity: counterscreen for inhibitors of MERS-S pseudotyped particle cell entry (AID 1479147)
Details: cell viability read-out; series mostly up to 57.1 µM; activity change, negative = cytotoxicity: at the top concentration
On the % scale 0 is the no-effect control and ±100 the full control effect; potency means the concentration at half of the fitted maximal effect.

| SMILES | activity change, negative = cytotoxicity | outcome | Potency |
| --- | --- | --- | --- |
| O=C(/C=C/c1cccc(S(=O)(=O)Nc2ccccc2)c1)NO | -10.1% | – | – |
| CCCC1C(=O)N2C(N(C)C)=Nc3ccc(C)cc3N2C1=O (configuration not stated) | – | inactive [at 114 µM] | – |
| CCCCCCCCCCCCCCCCCC(=O)OCC(C)O (configuration not stated) | – | inactive [at 114 µM] | – |
| CC(C)(O)CNc1nc(Nc2ccnc(C(F)(F)F)c2)nc(-c2cccc(C(F)(F)F)n2)n1 | -1.97% | – | – |
| COc1ccc(C[C@H](C)NC[C@@H](O)c2ccc(O)c(NC=O)c2)cc1 | -3.48% | – | – |
| C/C=C/C=C/C(=O)O | – | inactive | – |
| O=C(OCc1ccccc1)c1cccnc1 | -8.36% | – | – |
| O=C(NNCS(=O)(=O)O)c1ccncc1 | – | inactive | – |
| CC(C)=C/C(C)=N\Nc1nncc2ccccc12 | -20% | – | – |
| O=C(O)CC(O)CC(O)/C=C/c1c(C2CC2)nc2ccccc2c1-c1ccc(F)cc1 (configuration not stated) | – | inactive | – |
| OCC(O)COc1ccc(Cl)cc1 (configuration not stated) | – | inactive [at 171 µM] | – |
| CS(=O)(=O)n1cc2c(n1)CN([C@H]1CO[C@H](c3cc(F)ccc3F)[C@@H](N)C1)C2 | – | inactive | – |
| CCCC[C@H](C)C[C@H](O)/C=C/[C@H]1[C@H](O)CC(=O)[C@@H]1CCCC/C=C/C(=O)O | – | inactive | – |
| O=C(O)[C@H](O)[C@@H](O)[C@H](O)[C@H](O)CO | -1.79% | – | – |
| C#C[C@]1(O)CC[C@@H]2[C@@H]3CCC4=CCCC[C@@H]4[C@H]3C(=C)C[C@@]21CC | -5.74% | – | – |
| N[C@@H]1CCCCN(c2c(F)cc3c(=O)c(C(=O)O)cn(C4CC4)c3c2Cl)C1 | -29% | – | – |
| CO[C@H]1C[C@@H]2CC[C@@H](C)[C@@](O)(O2)C(=O)C(=O)N2CCCC[C@H]2C(=O)O[C@H]([C@H](C)C[C@@H]2CC[C@@H](OC(=O)C(C)(CO)CO)[C@H](OC)C2)CC(=O)[C@H](C)/C=C(\C)[C@@H](O)[C@@H](OC)C(=O)[C@H](C)C[C@H](C)/C=C/C=C/C=C/1C | -3.98% [at 26.4 µM] | – | – |
| CN(C)C=Nc1c(I)cc(I)c(CCC(=O)O)c1I | – | inactive | – |
| CCC(C(=O)O)[C@H]1CC[C@H](C)[C@H]([C@@H](C)[C@H](O)[C@H](C)C(=O)[C@H](CC)[C@H]2OC3(C=C[C@@H](O)[C@]4(CC[C@@](C)([C@H]5CC[C@](O)(CC)[C@H](C)O5)O4)O3)[C@H](C)C[C@@H]2C)O1 (some centres not stated) | – | – | 7.94 µM (active) |
| CC=CC1C(C(=O)OCc2c(F)c(F)c(COC)c(F)c2F)C1(C)C (configuration not stated) | 1.77% | – | – |
| CCCCCCCCCCCC[n+]1ccc2ccccc2c1 | -27.2% | – | – |
| COC(=O)CCC[N+](C)(C)C | – | inactive | – |
| CCCCCC/C=C\CCCCCCCC(=O)O | -2.76% | – | – |
| CC(C)CCCC(C)NC(C)C (configuration not stated) | – | inactive | – |
| CN(C)c1ccc(C(=C2C=CC(=[N+](C)C)C=C2)c2c(O)c(S(=O)(=O)[O-])cc3cc(S(=O)(=O)O)ccc23)cc1 | -9.77% | – | – |

Test: Primary qHTS for inhibitors of MERS-S pseudo-typed particle cell entry (AID 1479149); further: nearly all actives have a fitted effect of over 60% in size
Details: MERS-S pseudotyped particle entry, luciferase; series mostly up to 57.1 µM; activity change, negative = inhibition: at the top concentration

| SMILES | Potency | activity change, negative = inhibition | outcome |
| --- | --- | --- | --- |
| CN1CCN(CCCN2c3ccccc3Sc3ccccc32)CC1 | 31.6 µM (active) | – | – |
| CS(=O)(=O)c1ccc([C@@H](O)[C@@H](COC(=O)CN)NC(=O)C(Cl)Cl)cc1 | – | -35.8% | – |
| CC1(C)C(C=C(Cl)Cl)C1C(=O)OCc1cccc(Oc2ccccc2)c1 (configuration not stated) | – | – | inactive |
| CC1(C)S[C@H]2[C@H](NC(=O)[C@@H](N)c3ccc(O)cc3)C(=O)N2[C@H]1C(=O)O | – | – | inactive |
| CCCCCCCCCCCCCCCC(=O)OCC=C(C)C=CC=C(C)C=CC1=C(C)CCCC1(C)C | – | – | inactive |
| CC/C=C\C/C=C\C/C=C\C/C=C\C/C=C\C/C=C\CCC(=O)O | – | – | inactive |
| C[C@@](Cc1ccc(O)c(O)c1)(NN)C(=O)O | – | – | inactive |
| C[S+](CC[C@H](N)C(=O)O)C[C@H]1O[C@@H](n2cnc3c(N)ncnc32)[C@H](O)[C@H]1O (some centres not stated) | – | – | inactive |
| CC/C=C\C/C=C\C/C=C\C/C=C\C/C=C\CCCC(=O)O | – | – | inactive |
| C=C[C@H]1CN2CC[C@H]1C[C@H]2[C@H](O)c1ccnc2ccccc12 | – | -7.16% | – |
| C[C@]12C=CC(=O)C=C1CC[C@@H]1[C@@H]2[C@@H](O)C[C@@]2(C)[C@H]1CC[C@]2(O)C(=O)COC(=O)c1cccc(S(=O)(=O)O)c1 | – | 3.74% | – |
| CC(C)(C)C(=O)OCC(=O)[C@H]1CC[C@H]2[C@@H]3CCC4=CC(=O)CC[C@]4(C)[C@H]3CC[C@]12C | – | – | inactive |
| CC(=O)OCC(=O)[C@@]1(O)CC[C@H]2[C@@H]3C[C@H](C)C4=CC(=O)C=C[C@]4(C)[C@H]3[C@@H](O)C[C@@]21C | – | – | inactive |
| O=C(/C=C/c1cccc(S(=O)(=O)Nc2ccccc2)c1)NO | – | – | inactive |
| CCCC1C(=O)N2C(N(C)C)=Nc3ccc(C)cc3N2C1=O (configuration not stated) | – | – | inactive [at 114 µM] |
| CCCCCCCCCCCCCCCCCC(=O)OCC(C)O (configuration not stated) | – | – | inactive [at 114 µM] |
| COc1ccc(C[C@H](C)NC[C@@H](O)c2ccc(O)c(NC=O)c2)cc1 | – | -14.8% | – |
| C/C=C/C=C/C(=O)O | – | – | inactive |
| O=C(OCc1ccccc1)c1cccnc1 | – | – | inactive |

| SMILES | Potency | activity change, negative = inhibition | outcome |
| --- | --- | --- | --- |
| O=C(NNCS(=O)(=O)O)c1ccncc1 | – | – | inactive |
| CC(C)=C/C(C)=N\Nc1nncc2ccccc12 | – | – | inactive |
| O=C(O)CC(O)CC(O)/C=C/c1c(C2CC2)nc2ccccc2c1-c1ccc(F)cc1 (configuration not stated) | – | – | inactive |
| OCC(O)COc1ccc(Cl)cc1 (configuration not stated) | – | – | inactive [at 171 µM] |
| CS(=O)(=O)n1cc2c(n1)CN([C@H]1CO[C@H](c3cc(F)ccc3F)[C@@H](N)C1)C2 | – | – | inactive |
| CCCC[C@H](C)C[C@H](O)/C=C/[C@H]1[C@H](O)CC(=O)[C@@H]1CCCC/C=C/C(=O)O | – | – | inactive |
| O=C(O)[C@H](O)[C@@H](O)[C@H](O)[C@H](O)CO | – | – | inactive |
| C#C[C@]1(O)CC[C@@H]2[C@@H]3CCC4=CCCC[C@@H]4[C@H]3C(=C)C[C@@]21CC | – | -16.8% | – |
| N[C@@H]1CCCCN(c2c(F)cc3c(=O)c(C(=O)O)cn(C4CC4)c3c2Cl)C1 | – | – | inactive |
| CO[C@H]1C[C@@H]2CC[C@@H](C)[C@@](O)(O2)C(=O)C(=O)N2CCCC[C@H]2C(=O)O[C@H]([C@H](C)C[C@@H]2CC[C@@H](OC(=O)C(C)(CO)CO)[C@H](OC)C2)CC(=O)[C@H](C)/C=C(\C)[C@@H](O)[C@@H](OC)C(=O)[C@H](C)C[C@H](C)/C=C/C=C/C=C/1C | – | -2.03% [at 26.4 µM] | – |
| CN(C)C=Nc1c(I)cc(I)c(CCC(=O)O)c1I | – | – | inactive |
| CCC(C(=O)O)[C@H]1CC[C@H](C)[C@H]([C@@H](C)[C@H](O)[C@H](C)C(=O)[C@H](CC)[C@H]2OC3(C=C[C@@H](O)[C@]4(CC[C@@](C)([C@H]5CC[C@](O)(CC)[C@H](C)O5)O4)O3)[C@H](C)C[C@@H]2C)O1 (some centres not stated) | 0.891 µM (active) | – | – |
| CC=CC1C(C(=O)OCc2c(F)c(F)c(COC)c(F)c2F)C1(C)C (configuration not stated) | – | -12.9% | – |
| CCCCCCCCCCCC[n+]1ccc2ccccc2c1 | 5.62 µM (active) | – | – |
| COC(=O)CCC[N+](C)(C)C | – | – | inactive |
| CCCCCC/C=C\CCCCCCCC(=O)O | – | -14.5% | – |
| CC(C)CCCC(C)NC(C)C (configuration not stated) | – | -20.6% | – |
| CN(C)c1ccc(C(=C2C=CC(=[N+](C)C)C=C2)c2c(O)c(S(=O)(=O)[O-])cc3cc(S(=O)(=O)O)ccc23)cc1 | – | -11% | – |
